In PubChem BioAssay AID1159580 (chemical genetic matrix, 2015):
Out of some 5,500 compounds screened, about 2,000 (36%) were called active. Another 18% or so got no clear call; they are omitted. Rule as the data show it: active = normalized growth mostly below about 0.91 (no sharp cut-off); inconclusive = no clear call, values can overlap the other calls; inactive = mostly above about 0.92. The list shows a part of the results.

Test: chemical genetic growth profiling, strain panel (AID 1159580);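 also: tested at 20 µM; growth read once vehicle control cultures reached saturation at 30 °C; 1 = growth at the plate median or of vehicle wells; lower values mean less growth of the strain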
Details: growth OD

Measured: normalized growth

Oc1ccc2c3c1OC1[C@@H](O)CC[C@@]4(O)[C@@H](C2)N(CC2CCC2)CC[C@]314 (some centres not stated)
inactive: S. cerevisiae deletion strains, locus YJR075W, strain HOC1, hits give low values 1.03 | S. cerevisiae deletion strains, locus YKL009W, strain mrt4, hits give low values 1 | S. cerevisiae deletion strains, locus YKL068W, hits give low values 1.01 | S. cerevisiae deletion strains, locus YKL085W, strain MDH1 (second series), hits give low values 1 | S. cerevisiae deletion strains, locus YKL085W, strain MDH1, hits give low values 1 | S. cerevisiae deletion strains, locus YKL160W, strain elf1, hits give low values 0.992 | S. cerevisiae deletion strains, locus YKL190W, strain CNB1, hits give low values 1.01 | S. cerevisiae deletion strains, locus YKR001C, strain vps1, hits give low values 1.01 | S. cerevisiae deletion strains, locus YKR026C, strain gcn3, hits give low values 0.952 | S. cerevisiae deletion strains, locus YKR091W, strain srl3, hits give low values 0.992 | S. cerevisiae deletion strains, locus YLL001W, strain dnm1, hits give low values 0.978 | S. cerevisiae deletion strains, locus YLL026W, hits give low values 0.999 | S. cerevisiae deletion strains, locus YLL041C, strain sdh2, hits give low values 0.993 | S. cerevisiae deletion strains, locus YLR027C, strain aat2, hits give low values 1 | S. cerevisiae deletion strains, locus YLR039C, strain RIC1, hits give low values 1.04 | S. cerevisiae deletion strains, locus YLR058C, strain SHM2, hits give low values 1.02 | S. cerevisiae deletion strains, locus YLR102C, strain apc9, hits give low values 1.01 | S. cerevisiae deletion strains, locus YLR113W, strain HOG1, hits give low values 0.971 | S. cerevisiae deletion strains, locus YLR221C, strain rsa3, hits give low values 1.02 | S. cerevisiae deletion strains, locus YLR258W, strain gsy2, hits give low values 1.01 | S. cerevisiae deletion strains, locus YLR262C, strain YPT6 (second series), hits give low values 0.986 | S. cerevisiae deletion strains, locus YLR262C, strain YPT6, hits give low values 1.01 | S. cerevisiae deletion strains, locus YLR268W, strain sec22, hits give low values 1.06 | S. cerevisiae deletion strains, locus YLR320W, strain mms22, hits give low values 1.01 | S. cerevisiae deletion strains, locus YLR330W, strain CHS5, hits give low values 1.01 | S. cerevisiae deletion strains, locus YLR342W, strain FKS1 (second series), hits give low values 1.01 | S. cerevisiae deletion strains, locus YLR342W, strain FKS1, hits give low values 1 | S. cerevisiae deletion strains, locus YLR357W, strain rsc2, hits give low values 0.967 | S. cerevisiae deletion strains, locus YLR370C, strain arc18, hits give low values 0.989 | S. cerevisiae deletion strains, locus YLR371W, strain rom2, hits give low values 1.02 | S. cerevisiae deletion strains, locus YLR384C, strain iki3, hits give low values 0.991 | S. cerevisiae deletion strains, locus YLR418C, strain cdc73, hits give low values 1.03 | S. cerevisiae deletion strains, locus YML016C, strain PPZ1, hits give low values 1.01 | S. cerevisiae deletion strains, locus YML032C, strain rad52, hits give low values 1.03 | S. cerevisiae deletion strains, locus YML120C, strain ndi1, hits give low values 1 | S. cerevisiae deletion strains, locus YML124C, strain tub3, hits give low values 1.01 | S. cerevisiae deletion strains, locus YMR058W, strain fet3, hits give low values 1.02 | S. cerevisiae deletion strains, locus YMR078C, strain ctf18, hits give low values 1.02 | S. cerevisiae deletion strains, locus YMR125W, strain sto1, hits give low values 0.982 | S. cerevisiae deletion strains, locus YMR129W, hits give low values 1 | S. cerevisiae deletion strains, locus YMR205C, strain PFK2, hits give low values 0.993 | S. cerevisiae deletion strains, locus YMR223W, strain ubp8, hits give low values 1.01 | S. cerevisiae deletion strains, locus YMR231W, strain pep5, hits give low values 1 | S. cerevisiae deletion strains, locus YMR263W, strain SAP30, hits give low values 1.02 | S. cerevisiae deletion strains, locus YMR307W, strain GAS1, hits give low values 1.04 | S. cerevisiae deletion strains, locus YNL067W, strain RPL9B, hits give low values 1.03 | S. cerevisiae deletion strains, locus YNL071W, strain lat1, hits give low values 1 | S. cerevisiae deletion strains, locus YNL128W, strain TEP1, hits give low values 1.03 | S. cerevisiae deletion strains, locus YNL153C, strain GIM3, hits give low values 1.03 | S. cerevisiae deletion strains, locus YNL183C, strain NPR1, hits give low values 0.914 | S. cerevisiae deletion strains, locus YNL209W, strain ssb2, hits give low values 1.01 | S. cerevisiae deletion strains, locus YNL233W, strain BNI4, hits give low values 1.02 | S. cerevisiae deletion strains, locus YNL248C, strain rpa49, hits give low values 0.92 | S. cerevisiae deletion strains, locus YNL250W, strain rad50, hits give low values 1.01 | S. cerevisiae deletion strains, locus YNL271C, strain bni1, hits give low values 1.01 | S. cerevisiae deletion strains, locus YNL298W, strain CLA4, hits give low values 1.01 | S. cerevisiae deletion strains, locus YNL307C, strain MCK1, hits give low values 1.01 | S. cerevisiae deletion strains, locus YNL322C, strain KRE1 (second series), hits give low values 0.999 | S. cerevisiae deletion strains, locus YNL322C, strain KRE1, hits give low values 1.01 | S. cerevisiae deletion strains, locus YNR049C, strain mso1, hits give low values 0.988 | S. cerevisiae deletion strains, locus YNR052C, strain pop2, hits give low values 1.01 | S. cerevisiae deletion strains, locus YOL006C, strain TOP1, hits give low values 1.04 | S. cerevisiae deletion strains, locus YOL012C, strain htz1 0.773 | S. cerevisiae deletion strains, locus YOL147C, strain pex11, hits give low values 1.01 | S. cerevisiae deletion strains, locus YOR001W, strain rrp6, hits give low values 0.997 | S. cerevisiae deletion strains, locus YOR061W, strain CKA2, hits give low values 1.01 | S. cerevisiae deletion strains, locus YOR069W, strain VPS5, hits give low values 1.01 | S. cerevisiae deletion strains, locus YOR070C, strain gyp1, hits give low values 1 | S. cerevisiae deletion strains, locus YOR080W, strain dia2, hits give low values 0.988 | S. cerevisiae deletion strains, locus YOR083W, strain WHI5, hits give low values 0.987 | S. cerevisiae deletion strains, locus YOR106W, strain vam3, hits give low values 0.993 | S. cerevisiae deletion strains, locus YOR136W, strain idh2, hits give low values 1.02 | S. cerevisiae deletion strains, locus YOR144C, strain elg1, hits give low values 1.01 | S. cerevisiae deletion strains, locus YOR184W, strain ser1, hits give low values 1.01 | S. cerevisiae deletion strains, locus YOR231W, strain MKK1, hits give low values 0.96 | S. cerevisiae deletion strains, locus YOR265W, strain rbl2, hits give low values 1 | S. cerevisiae deletion strains, locus YOR270C, strain vph1, hits give low values 0.997 | S. cerevisiae deletion strains, locus YOR290C, strain snf2, hits give low values 1.02 | S. cerevisiae deletion strains, locus YOR316C, strain cot1, hits give low values 1.02 | S. cerevisiae deletion strains, locus YPL051W, strain arl3, hits give low values 1.01 | S. cerevisiae deletion strains, locus YPL055C, strain LGE1, hits give low values 1.05 | S. cerevisiae deletion strains, locus YPL078C, strain atp4, hits give low values 0.984 | S. cerevisiae deletion strains, locus YPL106C, strain sse1, hits give low values 1.01 | S. cerevisiae deletion strains, locus YPL240C, strain hsp82, hits give low values 0.997 | S. cerevisiae deletion strains, locus YPL241C, strain CIN2, hits give low values 1.01 | S. cerevisiae deletion strains, locus YPL256C, strain CLN2, hits give low values 0.972 | S. cerevisiae deletion strains, locus YPR119W, strain clb2, hits give low values 1.01 | S. cerevisiae deletion strains, locus YPR141C, strain kar3, hits give low values 1.02 | S. cerevisiae deletion strains, locus YPR163C, strain tif3, hits give low values 1.01 | S. cerevisiae deletion strains, locus YPR167C, strain met16, hits give low values 1.02 | S. cerevisiae deletion strains, strain wtn01, hits give low values 1.02 | S. cerevisiae strains, strain wild type, hits give low values 1.02
